CYP2C9 inhib: human CYP2C9 inhibition. P11712. CYP2C9 Supersomes, luciferin-H conversion, luminescence. inhibition, % at 5 µM. 96,000 tested, 20% active;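 active = blocking of liver enzyme CYP2C9 beyond about 50% at 5 µM, limit read from the data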
CYP2C19 act: increases human CYP2C19 enzyme activity. recombinant CYP2C19, luciferin-H EGE luminescence; active compounds read high; 0 = fully inhibited enzyme, 1 = untreated enzyme. activation factor at 5 µM. 96,000 tested, under 10 active. AID 1025;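 active = activation factor of at least 2 at 5 µM in the primary screen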;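 note: 0 = wells with 2.5 mM tranylcypromine and 1 = vehicle-only wells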
CYP2C9 act: CYP2C9 (human) activation; P11712; recombinant CYP2C9, luciferin-H conversion, luminescence; active compounds read high; factor 1 = untreated enzyme, 0 = blocked; activation factor at 5 µM; 96,000 tested, 1.4% active; AID 1024;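 active = activation factor of 2 or more for CYP2C9 at a 5 µM dose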;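 note: 0 = sulfaphenazole-blocked wells and 1 = vehicle-only wells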
CYP2C19 inhib: blocks human cytochrome P450 2C19; P33261; CYP2C19 Supersomes, luciferin-H EGE luminescence, 30 min; inhibition, % at 5 µM; 96,000 tested, 21% active;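 active = CYP2C19 inhibition above a set limit at 5 µM in the primary screen, cut at about 50% in these data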;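 note: plate controls were negative control wells for no effect and 2.5 mM tranylcypromine positive control for full effect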
PTK2B oligo ant: antagonists of human Pyk2 oligomerization; Q14289; AID 1347419; 99,000 tested, 0.83% active; Q293 cells, Pyk2 FERM NanoBiT luminescence; active compounds read low; z-score (the deposit names both 25 µM and 10 µM);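 active = Z-score of -3 or lower, scaled per plate to the spread of control and sample wells; inactive = z-score above -3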;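 note: negative z-score means lost luminescence so less FERM oligomerization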
Target sequence (Q14289 whole entry, looked up): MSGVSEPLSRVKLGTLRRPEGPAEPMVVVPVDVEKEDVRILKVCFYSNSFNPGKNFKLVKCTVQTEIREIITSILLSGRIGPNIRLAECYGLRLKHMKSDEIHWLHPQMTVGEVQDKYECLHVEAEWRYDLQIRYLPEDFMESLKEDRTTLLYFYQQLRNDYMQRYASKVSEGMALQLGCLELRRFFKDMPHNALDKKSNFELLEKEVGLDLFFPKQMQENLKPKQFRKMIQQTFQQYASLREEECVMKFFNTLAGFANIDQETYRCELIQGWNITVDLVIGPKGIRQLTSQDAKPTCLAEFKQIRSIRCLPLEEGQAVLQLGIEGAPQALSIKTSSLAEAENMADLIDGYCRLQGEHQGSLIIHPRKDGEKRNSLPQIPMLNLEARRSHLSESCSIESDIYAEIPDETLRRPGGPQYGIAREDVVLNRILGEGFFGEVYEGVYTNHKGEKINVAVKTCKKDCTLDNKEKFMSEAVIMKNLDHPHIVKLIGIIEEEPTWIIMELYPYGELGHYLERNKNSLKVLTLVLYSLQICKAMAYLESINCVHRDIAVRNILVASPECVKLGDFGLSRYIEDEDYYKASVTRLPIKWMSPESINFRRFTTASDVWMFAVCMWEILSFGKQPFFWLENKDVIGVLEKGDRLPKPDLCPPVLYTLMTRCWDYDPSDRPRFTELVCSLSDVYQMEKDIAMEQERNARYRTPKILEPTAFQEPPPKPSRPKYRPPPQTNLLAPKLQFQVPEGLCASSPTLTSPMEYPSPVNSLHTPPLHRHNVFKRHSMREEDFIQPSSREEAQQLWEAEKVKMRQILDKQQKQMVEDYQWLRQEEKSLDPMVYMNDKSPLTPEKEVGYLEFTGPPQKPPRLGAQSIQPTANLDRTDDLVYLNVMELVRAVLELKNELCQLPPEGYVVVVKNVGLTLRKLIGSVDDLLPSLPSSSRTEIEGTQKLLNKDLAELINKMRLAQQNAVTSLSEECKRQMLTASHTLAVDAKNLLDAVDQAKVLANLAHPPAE
Cav3 T inh: human Cav3.2 channel inhibition, primary screen. O95180. Cav3.2-expressing cells, Fluo-4 calcium fluorescence FDSS; active compounds read low. B-score at 10 µM. 100,000 tested, 4% active. AID 449739;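 active = single-dose well whose peak fluorescence ratio is a statistical outlier from its plate by either plate-standardised score or position-corrected B-score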
Starred values were filed as active, the others as inactive; / = no result shown. A selection: hits, their analogues and other compounds. The true share with any hit is near 27%.

SMILES	CYP2C9 inhib	CYP2C19 act	CYP2C9 act	CYP2C19 inhib	PTK2B oligo ant	Cav3 T inh
OCCNc1nc(Nc2ccccc2O)nc(N2CCCC2)n1	/	/	/	/	/	0.738
C/C(N)=C(/C#N)C(=O)COC(=O)CCC1CCCC1	15.7	0.5	0.8	49.4	0.26	0.187
Cc1ccc(CNC(=O)c2nc3nc(C)cc(C)n3n2)cc1	-14.0	1.2	1.1	-18.3	0.48	-0.0148
O=C(CSc1nc2ccccc2o1)Nc1ccc(Cl)cc1	49.7	0.8	0.5	23.9	1.67	0.271
O=C(Nc1ccc2c(c1)oc1ccccc12)c1ccncc1	97.2*	0.2	0	81.6*	0.25	0.0536
COc1ccc2c(C)cc(=O)oc2c1C	-125.9	0.7	2.3*	30.1	-0.5	-1.45
O=S(=O)(NC1CCCCC1)c1ccc(Br)cc1	26.0	0.2	0.7	79.8*	-0.96	-1.52
CC(C)NC(=O)c1ccc(-c2ccc(Cl)c(C(F)(F)F)c2)o1	-4.7	1	1	2.7	0.73	-0.463
Clc1ccc(Oc2nc(Oc3ccc(Cl)cc3)nc(N3CCOCC3)n2)cc1	15.1	0.9	0.8	14.9	0.5	-3.74
OC(CN1CCCCC1)Cn1c(C(F)(F)F)nc2ccccc21 (configuration not stated)	-12.3	1	1.1	-2.4	1.58	0.774
c1ccc(-c2csc(Cc3nnc4n3CCCCC4)n2)cc1	5.5	0.8	0.9	24.1	0.57	0.121
O=C(c1ccc(F)cc1F)N(Cc1ccccn1)Cc1ccco1	33.7	0.3	0.7	73.2*	1.33	0.53
COc1ccccc1-c1cc(C(=O)Nc2cccnc2)no1	-109.4	0.7	2.1*	26.9	-0.21	/
CC1CCCCN1C(=O)Cn1cc(/C=C2/C(=O)Nc3ccccc32)c2ccccc21 (configuration not stated)	57.8*	0.6	0.4	36.6	/	0.23
Cc1cc(C)nc(SCc2nnc(SCC(=O)Nc3nccs3)n2Cc2ccco2)n1	62.6*	0.8	0.4	15.0	-1.18	-0.375
CCOC(=O)CSc1nnc(-c2cccc(Cl)c2)n1CC	6.6	0.5	0.9	52.4*	0.72	/
Nn1cc(-c2ccccc2)nc1SCC(=O)NC1CCS(=O)(=O)C1 (configuration not stated)	-1.3	0.9	1	10.3	1.07	-1.03
CCOc1ccccc1NC(=O)CSc1nnc(-c2cnccn2)n1C	-7.9	1	1.1	-3.3	0.98	0.0706
O=C(O)C1=C(C(=O)N2CCN(C(=O)c3ccco3)CC2)CCCC1	3.6	1	1	0.1	1.15	/
CC(=O)c1c(NC(=O)C(C)C)nc(C)nc1-c1ccccc1	55.3*	0.6	0.4	39.1	-0.17	-0.236
CCCC(=O)Nc1nn(CCC)c2nc3ccccc3cc12	49.3	0.8	0.5	23.9	-0.95	-0.887
O=C(Nc1ccc(-c2nc3ccccc3o2)cc1)c1ccc(N2C(=O)C3C4C=CC(C4)C3C2=O)cc1 (configuration not stated)	7.4	1.2	0.9	-19.2	-0.31	0.802
CCOC(=O)C1C(c2cccc(Cl)c2Cl)NC(=O)NC1(O)C(F)(F)F (configuration not stated)	1.0	0.8	1	20.8	-0.56	-0.0593
COc1ccc(S(=O)(=O)N2CCN(CC(=O)Nc3ccc(C)c(F)c3)CC2)cc1	-18.4	0.2	1.2	81.9*	0.29	-4.2*
Cc1c(C)n(C(=O)CN2CCN(c3ccccc3)CC2)c2ccccc12	-57.1	0.4	1.6	56.2*	1.02	-1.15
SMILES	CYP2C9 inhib	CYP2C19 act	CYP2C9 act	CYP2C19 inhib	PTK2B oligo ant	Cav3 T inh
COc1ccc(NC(=O)CSc2nc3ccccc3c(=O)n2CCCN2CCCCC2)c(OC)c1	15.8	0.4	0.8	64.0*	0.56	-0.228
CCOC(=O)C(C)c1ccc2cc(OC)ccc2c1 (configuration not stated)	-27.7	0.5	1.3	52.3*	0	-1.73
COc1cccc(NC(=O)Cn2cc(C#N)c3ccccc32)c1	/	/	/	/	1.13	-2.71
O=C(Nc1ccccc1C(F)(F)F)c1cc(S(=O)(=O)N2CCOCC2)ccc1F	/	/	/	/	0.1	0.555
O=C(Nc1ccncc1)C1COc2ccccc2O1 (configuration not stated)	52.4*	0	0.5	96.1*	0.53	-0.0327
O=C(O)CCC(=O)N1CCc2cc(S(=O)(=O)N3CC=C(c4ccccc4)CC3)ccc21	12.1	1	0.9	-1.5	/	2.45
COc1cccc(N/C(N)=N/c2nc(C(F)(F)F)cc(=O)[nH]2)c1	/	/	/	/	0.18	/
O=C(CN1CCOCC1)Nc1scc(-c2ccccc2)c1C(=O)N1CCOCC1	32.5	0.8	0.7	24.7	0.62	1.07
CCOc1cc(C(=S)N2CCCCC2)ccc1OS(=O)(=O)c1ccc(Cl)cc1	80.6*	0.3	0.2	71.5*	-1	-4.97*
Cc1cc(C(F)(F)F)nc(NCc2ccc(F)cc2)n1	17.3	0.8	0.8	17.9	-1.16	-5.37*
Cc1noc(C)c1COC(=O)c1cc(F)c(F)cc1Cl	55.0*	0.2	0.4	76.8*	0.48	-0.0341
O=C(Nc1ccc(Cl)cn1)c1ccc(COCC(F)(F)C(F)F)o1	22.0	0.3	0.8	71.9*	1.12	-0.596
O=C1CC(N2CCN(C3CCc4ccccc4C3)CC2)C(=O)N1c1ccccc1 (configuration not stated)	/	/	/	/	1.48	-1.02
Cc1[nH]c(=O)[nH]c(=O)c1CSc1nnc([C@H](CC(C)C)NC(=O)OC(C)(C)C)o1	7.9	1	0.9	3.5	0.64	0.135
CSc1nnc([C@@H](NC(=O)OC(C)(C)C)C(C)C)o1	20.8	0.6	0.8	37.8	0.26	0.201
COc1ccccc1CNC(=O)C1CC2Cn3c(nc4cc(Cl)c(Cl)cc43)C2N1C (configuration not stated)	/	/	/	/	/	-0.905
COC(=O)c1ccccc1NC(=O)CSCC(=O)Nc1ccc(F)cc1	35.4	0.4	0.6	58.6*	-0.63	-0.00451
CCOC(=O)C1=C(CSc2nc3ccccc3s2)NC(=O)NC1c1cc(C)ccc1C (configuration not stated)	78.0*	0.3	0.2	67.8*	-2.44	-2.06
COC(=O)N[C@H](CC(C)=O)c1ccccc1	/	/	/	/	/	-0.074
CC(C)(C)C(=O)NC(=S)Nc1cc(C(F)(F)F)ccc1N1CCOCC1	93.7*	0	0.1	95.9*	-1.39	-2
C=CCn1c(SCC(=O)Nc2ncc(Cc3cc(C(F)(F)F)ccc3Cl)s2)nnc1-c1ccncc1	21.3	0.6	0.8	38.0	-0.86	-0.274
CC(=O)Nc1ccc(NC(=O)c2ccccc2F)cc1	-7.3	1.1	1.1	-6.6	0.91	0.682
CC(OC(=O)c1nsc(Cl)c1Cl)C(=O)NCc1cccs1 (configuration not stated)	33.7	0.8	0.7	20.4	-0.63	/
CCn1cc([N+](=O)[O-])c(C(=O)N2N=C3/C(=C/c4cccs4)CCCC3C2c2cccs2)n1 (configuration not stated)	/	/	/	/	-1.51	-2.45
CCCn1nc(C(=O)Nc2cccc(C(=O)OC)c2)c2ccccc2c1=O	78.8*	0.4	0.2	63.3*	-1.52	/
CC(=O)NCCn1c(SCC(=O)NCCC2=CCCCC2)nc2ccccc2c1=O	19.5	0.7	0.8	31.0	-0.34	1

Screening results: PubChem BioAssay, several laboratories
